Assay results taken from the supplement of paper PMC11417369.
Whole data set: some 25,000 sequences, median “ln(normalized median fluorescence intensity)” near 6.7, cut for the highest 2% near 10. Only a selection was taken, and the highest values are over-represented in it overall.

system: PfHDP1 homeodomain (GST-tagged); assay: gcPBM binding intensity (ln(normalized median fluorescence intensity)); higher = stronger DNA binding
Method in brief: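 GST-tagged P. falciparum DNA-binding domains, expressed in E. coli (about 25 μg on average), were applied for 1 h to an Agilent 4 × 180k array of primer-extended double-stranded 36-bp intergenic genomic probes plus negative controls. The binding buffer was 1× PBS with 1% milk, 0.2 mg/ml BSA, 0.5% salmon testes DNA and 0.03% Triton X-100. Bound protein was detected with Alexa488 anti-GST antibody and scanned at 488 nm. Binding intensity is the highest Masliner-normalised natural-log median intensity across replicate spots of either probe orientation.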

Sequence	gcPBM binding intensity (ln)
TACCAATGCATAACGGTGCAAAAAAATAAGGAATAA	10.3
TTTTTATTGCAATACTTATATTTTTTTATGATTAAA [TGCATGCA_negctrl_site147]	10.1
TCCTTAAAATATATCACACATTTCGTTCATTTATAA [CACACA_site4346]	6.65
GTTAGGATAGATTAGACATGCACATAAATGCACTTC [TGCATGCA_site561]	10.6
AAGATTAAAAATTGCACACAAAAATATATTTTCTAT [CACACA_site1305]	9.78
CATTATGTTGTAAATGCACACATACATATACACAGT [CACACA_site8990]	9.81
AATAATTTTTTAAACACACACACATATATATATATA [CACACA_site95]	9.08
ATTTACATTATATTGAATATGCCATATTATATTATT [CACACA_negctrl_site811]	6.59
TAAGATGATATAGACTGTACATATTGAACTTACAAG [XGTACX_site4290]	6.29
TATGTTATATAATATTGTACACAAAATGGTTTCTAT [XGTACX_site7686]	6.73
GTTCAATCGGGTGTTACTTCAAACAAGGAACAACAA [TGCATGCA_negctrl_site471]	6.16
ATACATATATAATTATGTACGTATATTTTATATAAC [XGTACX_site4292]	6.14
ATGTATATGTTTTGTTGTACAAGTATTTTATATCTT [XGTACX_site3588]	6.77
AATTGTGCATTATATTGTACACGTGTTGTATATATT [XGTACX_site975]	10.8
ATTTAATACAAATACACACACAAATATGTACCTATA [CACACA_site7718]	7.02
AAAAGGAACGGACACACACACATATATATATATATA [CACACA_site5894]	9.45
AAAAAAAAAAGACACACACACAAAAAAAGATATATA [CACACA_site6645]	6.58
TTTATGTGTATGTTTACACACATAAAAAAATATATG [CACACA_site3039]	6.54
TATAATAATAATGATAGTACGTATGAGTTCAAGAAA [XGTACX_site4918]	6.34
ACAAAAAAATAAGGTGCACACAAAAAAAAAAAAAAA [CACACA_site8171]	9.22
AGAGGTAGAGAGAAAACATGCATAATGATTTTCATA [TGCATGCA_site958]	6.1
AATATAATAATATTTTGTACATATCCTATGTATGAG [XGTACX_site8601]	6.5
ATTATATATATATATACACACACACCCTAAAAATAT [CACACA_site8463]	7.22

Sequence	gcPBM binding intensity (ln)
AGTAATAGTTTGTGCACACTCAAGTATATCATAGAT [CACACA_site6082]	11.1
TTTTTTAAAGTTTAAAGTACATATAAAAATATATAA [XGTACX_site5267]	5.94
TCTTTTTTAATATAATATATTTTTATTAAGTAAATC [TGCATGCA_negctrl_site408]	6.2
AAAAAAAAGTTAAGCACACACATGAATAAATAATAC [CACACA_site840]	6.94
GTATTCATTCCTTGAGTGCAATTGCAATAAATAAAA	10.7
TAAGTAATAGTTTGTGCACACTCAAGTATATCATAT [CACACA_site4035]	11.1
TTTAGTTTTTATATAGCACACATATTGTGATTATGT [CACACA_site8316]	6.82
AAATAAAAAGGGTGCACACAAAAATATATATATATA [CACACA_site1728]	10.4
TTATAATCCATAATTGCACACAATATATTCATATTT [CACACA_site3916]	10.1
ATAATATAAATACAAACACACAATTGTGTCCACATT [CACACA_site6920]	6.79
ATGTTTTTTATTCTTCGTACGTATGAACGATAGTGT [XGTACX_site4225]	6.71
TTTGTAGTTTGCACATGTACACATTTCAAAATAAAG [XGTACX_site7568]	10.7
AATAATACACAATTTTGTACGTATTTAAAATATATT [XGTACX_site45]	6.74
ACAATTTTATTTAAAGTGCATGTAAAATTAAAACTT	7.44
ATATTATATATATAGGTGCGAGTATTTTATAAATAT [GTGCAC_site9889]	6.93
AAACAATTATTATATTGTACATATATTACATTATTA [XGTACX_site1089]	6.23
GTTATATTTTTTTATACACACTGGAATATATAAATA [CACACA_site4282]	6.76
AAAAAAAATTATATATGTACTTATTAATCCTTTTAT [XGTACX_site1387]	6.11
ATTTCTCTATCGTAATGTACATAAAAAAGAAAAACA [XGTACX_site6374]	6.63
TAATATATATAAACATGTACAAATCAAAAACAAAAG [XGTACX_site4076]	7.52
TGTGCATAAATTTATGCACACATAAAAAAAAAAAAA [CACACA_site8954]	11
TATATTATTCATTAAGCACACATTATTTTTATAATA [CACACA_site6056]	6.36
TAAAATAATTTATGCATACACACATATATATATATA [CACACA_site4021]	9.28
